Bioassay records deposited in PubChem BioAssay by National Center for Advancing Translational Sciences (NCATS).
Compounds with a hit are over-represented: about 11% of the library has one in this group of screens.
PI5P4K alpha inh: inhibitors of human PI5P4K alpha; P48426; PI5P4Kalpha enzyme, ADP-Glo luminescence, 60 min; hits give low values; max response, %; actives 1.2% (n = 330,000); AID 652105; active means max response of -50% or lower; inconclusive means between -30% and -50%; inactive means -30% or higher; further: value at the top dose of about 77 µM; on the % scale 0 is the no-effect control and ±100 the full control effect
Target sequence (P48426 whole entry, looked up): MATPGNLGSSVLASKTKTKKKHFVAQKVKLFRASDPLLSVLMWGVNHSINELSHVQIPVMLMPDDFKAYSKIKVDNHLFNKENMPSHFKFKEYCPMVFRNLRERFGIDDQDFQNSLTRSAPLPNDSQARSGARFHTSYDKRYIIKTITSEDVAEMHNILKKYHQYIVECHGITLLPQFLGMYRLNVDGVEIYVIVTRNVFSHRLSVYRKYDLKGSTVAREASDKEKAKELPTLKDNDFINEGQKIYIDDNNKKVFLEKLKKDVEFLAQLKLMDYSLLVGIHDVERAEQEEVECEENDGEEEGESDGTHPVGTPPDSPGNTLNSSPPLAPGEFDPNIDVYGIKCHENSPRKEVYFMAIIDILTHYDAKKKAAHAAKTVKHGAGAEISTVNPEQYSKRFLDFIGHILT
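Compounds were pin-transferred onto PI5P4Kalpha and substrate in HEPES pH 7.4 buffer with EGTA, CHAPS and 5% DMSO. ATP (5 microM final) started the reaction, which ran 60 minutes at room temperature before ADP-Glo detection.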
BAZ2B inh: inhibitors of human BAZ2B bromodomain; Potency, µM (doses to about 114 µM), for the others: at the top dose activity change, negative = inhibition, most hits filed as inhibitors; AlphaScreen BAZ2B-H3K14Ac peptide displacement; actives 4.4% (n = 360,000); AID 504333; further: potency means the concentration at half of the fitted maximal effect; on the % scale 0 is the no-effect control and ±100 the full control effect; nearly all actives have a fitted effect of over 60% in size
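Multi-concentration screen (max 110 uM) measuring displacement of acetylated histone H3 peptide from BAZ2B by AlphaScreen, using 50 nM protein, 50 nM peptide and 10 ug/mL streptavidin donor plus Ni-chelate acceptor beads.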
L3MBTL1 inh: blocks human L3MBTL1. Potency, µM (top dose mostly 57.1 µM), without a hit: top-dose activity, negative = inhibition, usual class: inhibitors. AlphaScreen L3MBTL1–H3K9me1 peptide binding. actives 0.66% (n = 230,000). AID 485360. Q9Y468; further: potency means the concentration at half of the fitted maximal effect; on the % scale 0 is the no-effect control and ±100 the full control effect; nearly all actives have a fitted effect of over 60% in size
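AlphaScreen assay: L3MBTL1 (50 nM final) was preincubated 30 min at room temperature with biotinylated H3(1-15)K9me1 peptide (75 nM final), then 30 min with library compounds; streptavidin donor and nickel chelate acceptor beads (10 ug/mL final) added, 30 min dark.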
HP1b chromo inh: inhibitors of HP1-beta chromodomain binding to methylated histone tails; P83916; AlphaScreen HP1-beta / biotin-H3K9me3 peptide binding; Potency, µM (titrated, usually from 114 µM), for the others: at the highest dose activity change, negative = inhibition, hits mostly inhibitors; actives 0.56% (n = 390,000); AID 540317; further: potency means the concentration at half of the fitted maximal effect; nearly all actives have a fitted effect of over 70% in size
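Compound inhibition of the preformed complex between 50 nM HP1-beta and 50 nM biotinylated H3K9me3 peptide was read by AlphaScreen. Buffer was PBS pH 7.4 with 0.01% Tween-20. Incubations ran 30 min at room temperature, with 10 ug/mL donor/acceptor beads.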
JMJD2A Tudor inh: JMJD2A Tudor domain (human) inhibition; actives 4.4% (n = 390,000); AID 504339; Potency, µM (top dose mostly 114 µM), for the others: at the top dose activity change, negative = inhibition, hits mostly inhibitors; AlphaScreen JMJD2A-Tudor / H3K4me3 peptide binding; O75164; further: potency means the concentration at half of the fitted maximal effect; on the % scale 0 is the no-effect control and ±100 the full control effect; nearly all actives have a fitted effect of over 50% in size
G9a block: blocks human histone lysine methyltransferase G9a | Q96KQ7 | G9a H3K9 monomethylation, AlphaScreen, 2 h | Potency, µM (top dose mostly 102 µM), inactives show at the highest dose activity, negative = inhibition, usual class: inhibitors | actives 8.8% (n = 350,000) | AID 504332; further: potency means the concentration at half of the fitted maximal effect; on the % scale 0 is the no-effect control and ±100 the full control effect; nearly all actives have a fitted effect of over 75% in size
Target sequence (Q96KQ7 913-1193 limits assumed): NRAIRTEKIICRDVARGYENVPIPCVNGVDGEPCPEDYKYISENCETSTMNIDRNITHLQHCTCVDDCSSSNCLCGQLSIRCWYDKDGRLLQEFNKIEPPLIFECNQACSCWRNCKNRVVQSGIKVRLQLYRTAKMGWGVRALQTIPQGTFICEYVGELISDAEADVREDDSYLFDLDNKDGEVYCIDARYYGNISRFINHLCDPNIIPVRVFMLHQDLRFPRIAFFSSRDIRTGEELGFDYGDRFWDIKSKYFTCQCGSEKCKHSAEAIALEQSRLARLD
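Step 1: enzyme (final 20 nM) with compound, 15 min RT. Step 2: substrate peptide 500 nM and SAM 20 uM, 2 h RT. Step 3: anti-H3K9me1 antibody and AlphaScreen beads, 10 min, then plate read.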
Starred values were filed as active, the others as inactive; u = inconclusive; x = not tested or not shown; ! = a repeat was not active; [ ] = remark or other dose. Unless noted, the call rests on the fitted dose curve; in most records, active means well fitted inhibition curve with a large enough effect; inconclusive means small, poorly fitted or top-dose-only effect; inactive means no such curve, though single readings can be large or run the other way.

SMILES | PI5P4K alpha inh | BAZ2B inh | L3MBTL1 inh | HP1b chromo inh | JMJD2A Tudor inh | G9a block
CC1=NN(c2ccccc2)C(=O)/C1=C\C=C1/N(C)c2ccccc2C1(C)C | -2 | 10µM* | u | u | 32µM* | 11µM*
CCCCOC(=O)c1cccc(NC(=O)/C=C/c2ccccc2Cl)c1 | x | 15% | x | 26% | -12% | -3%[59 µM]
CCOC(=O)C(=NCC1CCCO1)NNc1cc(Cl)ccc1Cl (stereo not given) | 39 | u | x | 2% | u | 35µM*
CCOC(=O)CSC1=C(C#N)C(c2ccc(Cl)cc2)CC(=O)N1 (stereo not given) | 2 | 2% | x | 26% | -17% | 79µM*
CN1CCN/C1=C(/C(Cl)=C(Cl)Cl)[N+](=O)[O-] | -15 | -27% | x | 36% | u | 13µM*
CCOc1ccc(CNC(=O)CN2C(=O)CSc3c2c(C)nn3-c2ccccc2)cc1 | x | -21% | x | 57% | -13% | 13%[59 µM]
Cc1cccn2c(=O)c(/C=C(\C#N)c3nc4ccccc4n3C)c(Oc3ccc(Br)cc3)nc12 | x | -12% | x | 19% | -13% | 4%[59 µM]
S=c1[nH]nc(COc2ccccc2)n1Cc1ccccc1 | 1 | -3% | -3% | 4% | 89µM* | 3.5µM*
CCOC(=O)c1ccc(NC(=O)CN(Cc2ccc(C)cc2)S(=O)(=O)c2ccc(C)cc2)cc1 | x | 3% | x | 40% | -12% | 15%[59 µM]
O=C(O)c1ccc2c(c1)S(=O)(=O)c1cc(N3CCN(c4cnccn4)CC3)ccc1C2=O | -67* | x | x | x | x | x
CC1Cc2ccccc2N1C(=O)c1cnc2n(c1=O)CCS2 (stereo not given) | 4 | 7% | x | 34% | -7% | 45µM*
Cc1cc(=O)n2nc(N(C)CC(=O)NCc3cccc(Br)c3)sc2n1 | x | 3% | x | 48% | 0% | 17%[59 µM]
COc1cccc2cc(C(=O)C3=C(O)C(=O)N(CCN4CCOCC4)C3c3ccc(C)o3)oc12 (stereo not given) | -4 | u | x | 27% | -16% | 32µM*
CCOc1ccc(CN2CCN(S(=O)(=O)c3ccc(Cl)cc3)CC2)cc1 | x | -1% | x | -32% | u | 2.2µM*
COc1cc(Cc2nccc3cc(OC)c(OC)cc23)c(S(=O)(=O)O)cc1OC | 1 | 5% | x | -29% | -8% | 7%
Cc1cc(C(=O)N/N=C/C(Cl)=C/c2ccccc2)c(C)o1 | 1 | -25% | -3% | 9% | -29% | 14%[59 µM]
CCOc1cc(C2C(C#N)=C(N)OC(C)=C2C(C)=O)cc(Br)c1O (stereo not given) | x | u | -5%[11.4 µM] | -17% | 89µM* | u
Cc1ccccc1CSc1cn(CC(=O)N2CCCCC2)c2ccccc12 | x | -14% | x | 55% | 4% | 9%[59 µM]
CCCCC(=O)NC(=S)Nc1nnn(CCC)n1 | -2 | 71µM* | 14% | -2% | 3.5µM* | 10µM*
Cc1cc(C)c(C(=O)N2CCCC(CNS(=O)(=O)c3cccs3)C2)o1 (stereo not given) | -1 | -19% | x | 36% | -6% | -2%
Cc1ccc(NC(=O)C(Cc2ccccc2)n2cccc2)c(C)c1 (stereo not given) | x | -6% | x | 23% | -7% | -8%[59 µM]
CCC(C(=O)Nc1ccc(C)c(Cl)c1)n1c(=O)c(-c2ccccc2NC(C)=O)nc2ccccc21 (stereo not given) | x | -11% | x | 10% | -14% | -36%[59 µM]
Cc1ccc(CS(=O)Cc2ccc(C(=O)NCc3ccccc3Cl)o2)cc1 (stereo not given) | 3 | -4% | x | 30% | -10% | 79µM*!
CC(C)c1ccc(Nc2c([N+](=O)[O-])c(=O)n(C)c3ccccc23)cc1 | 1 | u | u | -9% | u | u
CCN(CC)CCNC(=O)COc1ccc(Cl)cc1Cl | x | -9% | -2% | 21% | -14% | u
SMILES | PI5P4K alpha inh | BAZ2B inh | L3MBTL1 inh | HP1b chromo inh | JMJD2A Tudor inh | G9a block
COc1cccc(/C=C2\SC(N3CCC(C)CC3)=NC2=O)c1OC | -19 | -2% | x | -10% | -6% | 28µM*
COc1ccc(OC)c(CNC(=O)Cc2ccc(NC(=O)N3CCSc4ncccc43)cc2)c1 | x | -14% | x | 7% | -11% | -25%[59 µM]
COCCNC(=O)CSc1nc(-c2ccc(C)cc2)nc2c1c(=O)n(C)c(=O)n2C | x | -1% | x | 16%[57 µM] | -5% | 12%[59 µM]
CCOC(=O)c1cc2c(ccn2-c2ccc(F)cc2)n1CC(=O)N1CCN(C(=O)c2ccco2)CC1 | -7 | 8% | -1% | 37% | -8% | -2%
O=C(Nc1nnc(C2=COCCO2)o1)c1ccc(S(=O)(=O)N2CCCC2)cc1 | -1 | x | x | 2% | 50µM* | u
C=CCNCCCCOc1cccc(Br)c1 | -12 | 32µM* | -22% | u | 0.71µM* | x
NS(=O)(=O)c1ccc(-c2ccc(/C=C3\C(=O)Nc4ccccc43)o2)cc1 | x | -38% | 3% | x | x | x
CCc1nnc(NC(=O)c2ccc3ccccc3n2)s1 | -16 | 2% | u | -11% | -8% | 50µM*
Cc1c(C(=O)Oc2cccc3cccnc23)cccc1[N+](=O)[O-] | 0 | 14µM* | x | u | 45µM* | u
CC(=O)N1CCN(c2nnnn2-c2ccccc2)CC1 | -7 | 7% | x | 40% | 16% | 4%[59 µM]
CCOC(=O)C1=C(C)N=c2s/c(=C/c3cccc([N+](=O)[O-])c3O)c(=O)n2C1c1cc(OC)c(OC)c(OC)c1 (stereo not given) | -6 | 7.9µM* | x | 16µM* | 14µM* | 2.2µM*
NC(=S)N/N=C/c1cccnc1 | x | x | x | x | x | 6%[12.7 µM]
O=S(=O)(c1ccccc1C(F)(F)F)N1CCN(c2nc(-c3ccccc3)nc3ccccc23)CC1 | x | x | x | 0% | -7% | x
Cc1ccc(Cl)cc1Nc1nc(N2CCOCC2)nc(N2CCOCC2)n1 | 4 | u | x | 46% | -15% | 11%
CCN(CC)c1ccc(NC(=O)CCNC(=O)c2ccco2)cc1 | -4 | u | -12% | -39% | u | 7.9µM*
Cc1nc(NS(=O)(=O)c2ccc(Br)cc2)c2c3c(sc2n1)CCC3 | 7 | u | 0% | 32% | -16% | -20%[12.7 µM]
CN(C)c1nc(NCc2ccccc2)nc(N/N=C/c2ccc(Br)cc2)n1 | 1 | -22% | -4% | 26% | -14% | 2%
COc1ccc(CNc2nc(=S)[nH]c3cc(OC)c(OC)cc23)cc1 | 1 | u | x | 28% | u | 10µM*
